Assay [1] in a line: resazurin metabolic signal in HepG2 cells – cell-based, resazurin fluorescence, 24 h, PK04 Diversity Set, profiling panel (AID 1172). As to conditions: HepG2 viability, higher = more signal. (The colour change of resazurin is a common sign of viable cells or microbes.)
The nature of assay [2]: budding yeast growth changes without added modifier – OD600, strain BY4716, 24 h, basal condition, primary screen (AID 1173). As to conditions: S. cerevisiae BY4716 growth, OD600, 24 h; higher = more signal, called active from +8 up or from −8 down.
Assay [3] in a line: viability profiling in MM1S myeloma cells – cell-based, resazurin fluorescence, basal, 24 h, PK04 Diversity Set, profiling panel (AID 1174). As to conditions: higher = more signal, called active from +8 up or from −8 down.
The target of assay [4] is Dihydroorotate dehydrogenase (quinone), mitochondrial (Plasmodium falciparum (isolate 3D7)) (UniProt Q08210). In words: inhibition of P. falciparum DHODH – biochemical, C-terminal His tag, absorbance 600 nm, primary screen (AID 1175).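 Further: recombinant parasite enzyme with a five histidine tag at its C terminus.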 As to conditions: PfDHODH enzyme, DCIP absorbance 600 nm; higher = more signal, called active from +8 up or from −8 down.
Sequence of Dihydroorotate dehydrogenase (quinone), mitochondrial (Plasmodium falciparum (isolate 3D7)) (Q08210 whole entry, looked up): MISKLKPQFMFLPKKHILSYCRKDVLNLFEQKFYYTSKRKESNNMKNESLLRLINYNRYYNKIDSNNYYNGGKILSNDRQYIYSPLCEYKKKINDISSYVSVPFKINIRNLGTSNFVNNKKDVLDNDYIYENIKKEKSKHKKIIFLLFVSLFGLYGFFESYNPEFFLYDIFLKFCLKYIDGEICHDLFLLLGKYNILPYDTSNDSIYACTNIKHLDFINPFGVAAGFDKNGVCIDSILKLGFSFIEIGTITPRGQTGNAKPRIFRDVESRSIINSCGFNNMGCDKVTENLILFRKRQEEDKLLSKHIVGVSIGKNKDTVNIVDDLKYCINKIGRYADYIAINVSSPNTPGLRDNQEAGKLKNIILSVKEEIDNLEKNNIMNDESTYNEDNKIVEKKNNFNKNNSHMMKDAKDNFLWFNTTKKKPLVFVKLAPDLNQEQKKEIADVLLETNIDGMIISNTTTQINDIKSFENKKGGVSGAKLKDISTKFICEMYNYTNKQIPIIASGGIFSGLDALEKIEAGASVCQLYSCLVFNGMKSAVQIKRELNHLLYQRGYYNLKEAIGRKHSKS
Assay [5] can be described thus: inhibition of PAO1 biofilm formation – strain PAO1, LB-PBS medium, absorbance 600 nm, primary screen (AID 1176). As to conditions: P. aeruginosa PAO1 growth/biofilm, A600, 12 h; higher = more signal.
Assay [6] in a line: growth modulation of vineyard yeast isolate – strain RM11-1a, OD600, basal, 24 h, primary screen (AID 1177).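 Further: cultures grown under basal conditions with no added stressor.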 As to conditions: S. cerevisiae RM11-1a growth, OD600, 24 h; higher = more signal, called active from +8 up or from −8 down.
Assay [7] can be described thus: growth of efflux-deficient E. coli DRC39 – strain DRC39, OD650, 24 h, E. coli filamentation inducers, primary screen (AID 1178).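 Further: growth measured as culture turbidity by optical density at 650 nm.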 As to conditions: E. coli DRC39 acrAB, higher = more signal, called active from +8 up or from −8 down.
Assay [8] in a line: growth of efflux-deficient E. coli DRC39 – strain DRC39, OD650, 48 h, E. coli filamentation inducers, primary screen (AID 1179).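 Further: screen aims at cell division blockers that make cells filament.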 As to conditions: E. coli DRC39 delta-acrAB growth, higher = more signal, called active from +8 up or from −8 down.
Assay [9] can be described thus: viability profiling in RPMI8226 myeloma cells – cell-based, resazurin fluorescence, basal, 24 h, PK04 Diversity Set, profiling panel (AID 1180).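 Further: RPMI8826 multiple myeloma cell line at 5000 cells per well.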 As to conditions: higher = more signal.
Assay [10] has as its target E3 ubiquitin-protein ligase XIAP (Homo sapiens) (UniProt P98170). Put plainly: small molecules binding XIAP protein – biophysical, small-molecule microarray, fluorescence 635 nm, primary screen (AID 1181).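 Further: score merges 667 nm emission and signal to noise over triplicate slides.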 As to conditions: higher = more signal.
Assay [11] concerns XIP peptide (Xip251-270) binding. In words: XIP fragment 251-270 binding compounds – biochemical, small-molecule microarray, fluorescence 635/667 nm, 0.1 µg/mL protein, primary screen (AID 1182). As to conditions: fluorescent protein binding, 635 nm, higher = more signal, called active from +8 up or from −8 down.
Assay [12] has as its system XIP peptide (Xip251-270). In words: compounds binding XIP fragment 251-270 – biochemical, small-molecule microarray, fluorescence 635/667 nm, 0.5 µg/mL protein, primary screen (AID 1183). As to conditions: fluorescence 635 nm, higher = more signal.
Assay [13] can be described thus: blood-stage malaria parasite viability loss – strain 3D7, DAPI fluorescence, 100 nL, primary screen (AID 1184).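 Further: parasites grown inside human red blood cells in medium with human serum.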 As to conditions: P. falciparum 3D7 growth, 3 d, higher = more signal.
Assay [14] has as its target Homeobox protein Hox-A13 (Mus musculus) (UniProt Q62424). In words: disruptors of Hoxa13 oligonucleotide interaction – biochemical, fluorescence polarization, labeled oligonucleotide, primary screen (AID 1185). As to conditions: Hoxa13:DNA binding, 15 min, higher = more signal, called active from +8 up or from −8 down. (Fluorescence polarisation rises when a labelled molecule tumbles more slowly, as on binding a larger partner.)

A short description of assay [15]: blockers of DNA damage checkpoint Chk1 activation – imaging, HeLa, hydroxyurea, phospho-Chk1 antibody, percent positive cells, primary screen (AID 1186). As to conditions: hydroxyurea-induced phospho-Chk1 immunofluorescence imaging, higher = more signal.
Assay [16] in a line: blockers of DNA damage checkpoint Chk1 activation – imaging, HeLa, hydroxyurea, phospho-Chk1 nuclear intensity, primary screen (AID 1187). As to conditions: hydroxyurea-induced phospho-Chk1 immunofluorescence imaging, higher = more signal.

Active and inactive are the calls of the source. Unless noted, how the calls were made is not given here.

The results in this text go back to PubChem BioAssay.

Sequence of E3 ubiquitin-protein ligase XIAP (Homo sapiens) (P98170 whole entry, looked up, the tested form may be a part): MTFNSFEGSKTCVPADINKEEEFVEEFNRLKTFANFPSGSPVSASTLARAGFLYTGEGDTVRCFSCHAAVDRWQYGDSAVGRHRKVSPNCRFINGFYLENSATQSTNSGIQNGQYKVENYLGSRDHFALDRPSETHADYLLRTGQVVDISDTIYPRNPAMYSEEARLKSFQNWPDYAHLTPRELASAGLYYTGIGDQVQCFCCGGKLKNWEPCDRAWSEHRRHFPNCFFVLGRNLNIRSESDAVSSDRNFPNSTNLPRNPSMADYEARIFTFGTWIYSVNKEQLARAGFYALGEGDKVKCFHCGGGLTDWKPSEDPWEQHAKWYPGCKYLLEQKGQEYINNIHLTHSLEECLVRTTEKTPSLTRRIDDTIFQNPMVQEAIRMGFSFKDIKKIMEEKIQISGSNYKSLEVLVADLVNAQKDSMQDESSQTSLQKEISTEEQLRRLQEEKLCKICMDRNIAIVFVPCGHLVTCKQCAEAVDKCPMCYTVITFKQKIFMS
Sequence of Homeobox protein Hox-A13 (Mus musculus) (Q62424 whole entry, looked up): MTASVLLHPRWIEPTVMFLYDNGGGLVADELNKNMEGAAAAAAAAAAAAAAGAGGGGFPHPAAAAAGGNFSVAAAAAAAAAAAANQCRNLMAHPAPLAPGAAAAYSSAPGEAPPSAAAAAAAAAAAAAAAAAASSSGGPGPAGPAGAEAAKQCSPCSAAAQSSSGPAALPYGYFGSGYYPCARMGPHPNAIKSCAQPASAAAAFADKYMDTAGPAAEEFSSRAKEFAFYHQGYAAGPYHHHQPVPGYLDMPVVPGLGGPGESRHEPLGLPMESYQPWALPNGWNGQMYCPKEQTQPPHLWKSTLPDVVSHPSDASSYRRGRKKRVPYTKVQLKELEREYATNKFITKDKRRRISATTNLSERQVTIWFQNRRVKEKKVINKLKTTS

Take `CN(C)CCCNC(=O)[C@@]1(C)c2ccccc2C(=O)N(Cc2cc(C(F)(F)F)cc(C(F)(F)F)c2)[C@H]1c1ccc(CO)cc1`: the z-score in assay [1] was -1.19; in [2] it was -0.808 (inactive); in [3], -0.244 (inactive); in [5] it was 1.98 (inactive); in [6], 0.874 (inactive); in assay [7], 0.365 (inactive). The z-score is -1.39 (inactive) in assay [8]; -0.0867 in assay [9]; -1.27 in [13]; -2.7 (inactive) in assay [14]; -0.0172 (inactive) in assay [15]; -0.0753 (inactive) in assay [16]. Further, the composite z-score in [4] was 0.779 (inactive); in [10], -0.239; in assay [11], 0.23 (inactive); in [12], -0.987.

Consider `COc1ccc([Si](C)(C)[C@H]2[C@H](CCn3cc(CCO)nn3)O[C@@]3(C(=O)N(Cc4ccc(N5C(=O)c6cccc7cccc5c67)cc4)c4ccccc43)[C@@H]2C)cc1`, for which the z-score in assay [1] was -2.42; in assay [2], 0.0502 (inactive); in [3] it was -5.99 (inactive); in assay [5] it was 0.519 (inactive); in assay [6], 1.66 (inactive); in assay [7], 0.528 (inactive). Also, the z-score in [8] is 0.251 (inactive); in assay [9], -5.65; in [13], -2.28; in [14], -3.7 (inactive); in [15], -0.771 (inactive); in [16], -0.923 (inactive). Further, the composite z-score is -1.14 (inactive) in assay [4], 0.0636 in assay [10], 0.146 (inactive) in assay [11] and 0.625 in [12].

Consider `C=CCOC(=O)[C@H]1[C@@H]2C(=O)O[C@@H](c3ccccc3)[C@@H](c3ccccc3)N2[C@@H](c2ccc(OCCOC(=O)[C@H]3C[C@H]4C(=O)N[C@@H](Cc5ccccc5)C(=O)N4[C@H]3c3cccc(OCCO)c3)cc2)[C@]12C(=O)Nc1ccc(I)cc12`, for which the z-score was 0.169 in assay [1]; 1.42 (inactive) in assay [2]; -0.446 (inactive) in assay [3]; 2.17 (inactive) in assay [5]; 1.04 (inactive) in [6]; -0.0281 (inactive) in [7]. In addition, the z-score in [8] is 0.0436 (inactive); in assay [9], 0.0282; in assay [13], -1.65; in [14], 0.643 (inactive); in [15], 0.27 (inactive); in assay [16], -0.0401 (inactive). The composite z-score is 0.64 (inactive) in assay [4], -0.105 in assay [10], 0.893 (inactive) in assay [11] and 0.464 in assay [12].

As for `CN(C)CCCNC(=O)[C@@H]1c2ccccc2C(=O)N(Cc2ccc(OC(F)(F)F)cc2)[C@H]1c1ccc(CO)cc1`, the z-score was -0.39 in [1]; 0.0639 (inactive) in [2]; 0.983 (inactive) in [3]; 0.407 (inactive) in [5]; 1 (inactive) in [6]; 0.897 (inactive) in assay [7]. The z-score in assay [8] was -0.193 (inactive); in [9], 0.818; in [13], -1.9; in [14], -3.41 (inactive); in assay [15], -0.234 (inactive); in [16] it was -0.296 (inactive). Moreover, the composite z-score in assay [4] was 0.853 (inactive); in assay [10] it was -0.117; in [11], 0.323 (inactive); in [12], 0.721.

Take `COC(=O)[C@]1(CCS(=O)(=O)c2ccccc2)N=C(c2ccc(OCCCO)cc2)O[C@@H]1c1ccccc1CN=[N+]=[N-]`: the z-score was -1.71 in assay [1]; 1.69 (inactive) in [2]; -4.25 (inactive) in [3]; 1.32 (inactive) in [5]; 1.91 (inactive) in assay [6]; 0.153 (inactive) in [7]. Besides, the z-score in assay [8] is -1.14 (inactive); in assay [9], -3.68; in assay [13], -2.2; in assay [14] it was -0.936 (inactive); in [15] it was -0.375 (inactive); in assay [16], -0.574 (inactive). The composite z-score in assay [4] is 1.09 (inactive); in assay [10], -0.0062; in assay [11] it was 0.867 (inactive); in [12], 0.769.

`CO[C@H]1O[C@H](CO)[C@@H](OC(=O)Nc2ccc(Oc3ccccc3)cc2)[C@H](OC(=O)Nc2ccccc2-c2ccccc2)[C@@H]1OC(=O)Nc1ccccc1-c1ccccc1`: the z-score in assay [1] is 0.776; in [2], 1.01 (inactive); in assay [3], -0.648 (inactive); in assay [5], 0.18 (inactive); in [6], 2.58 (inactive); in [7], -0.325 (inactive). The z-score in assay [8] is -0.0232 (inactive); in assay [9], -0.296; in assay [13], -2.39; in assay [14], -1.71 (inactive); in assay [15] it was -0.141 (inactive); in assay [16], -0.148 (inactive). The composite z-score in assay [4] is 0.308 (inactive); in assay [10] it was -0.117; in assay [11], 0.356 (inactive); in [12] it was 0.759.

For the molecule `C[C@@H]1ON(c2ccc(C(=O)OC(C)(C)C)cc2)[C@H](c2ccc(Br)cc2)[C@H]1C(=O)N1C(=O)OC[C@H]1Cc1ccccc1`, the z-score in [1] was 0.318; in assay [2], 0.0743 (inactive); in assay [3], 0.652 (inactive); in assay [5], 0.224 (inactive); in assay [6], 0.538 (inactive); in assay [7], 0.488 (inactive). The z-score was 0.46 (inactive) in assay [8]; 1.23 in [9]; -0.238 in assay [13]; -0.654 (inactive) in [14]; -0.55 (inactive) in assay [15]; -0.237 (inactive) in [16]. In addition, the composite z-score is 0.315 (inactive) in [4], -0.16 in assay [10], 0.36 (inactive) in [11] and 0.321 in [12].

`CC1CC/C=C\[C@H]2OC34C=CCN(CCN5CCOCC5)C(=O)[C@H]3N(CCO)C(=O)[C@@H]4C2C(=O)O1` (some centres undefined): the z-score was 0.106 in [1]; -0.158 (inactive) in [2]; 0.322 (inactive) in [3]; 0.826 (inactive) in assay [5]; -0.585 (inactive) in [6]; -0.0987 (inactive) in [7]. Moreover, the z-score in [8] is -0.557 (inactive); in assay [9], 0.119; in assay [13], 0.055; in [14] it was -5.81 (inactive); in assay [15] it was 0.0898 (inactive); in assay [16] it was 0.139 (inactive). The composite z-score is -0.4 (inactive) in assay [4], -0.128 in [10], 0.467 (inactive) in assay [11] and 0.829 in assay [12].

As to `CN(C)CCCNC(=O)[C@@H]1c2ccccc2C(=O)N(CC23CC4CC(CC(C4)C2)C3)[C@H]1c1ccc(CO)cc1`, the z-score was -0.701 in assay [1]; -3.33 (inactive) in assay [2]; -0.809 (inactive) in assay [3]; 0.0435 (inactive) in [5]; 0.28 (inactive) in assay [6]; 0.309 (inactive) in assay [7]. For the same molecule, the z-score was 0.401 (inactive) in assay [8]; -0.692 in [9]; -2.18 in [13]; 3.41 (inactive) in [14]; 0.595 (inactive) in assay [15]; 1.05 (inactive) in assay [16]. In addition, the composite z-score in [4] was -0.184 (inactive); in assay [10] it was 0.0973; in assay [11], 1.18 (inactive); in [12] it was 0.824.
